BoNT F protease: inhibitors of Botulinum neurotoxin F light chain protease | Multiplex microsphere protease cleavage assay, flow cytometry | inhibition, % at 10 µM | 0.22% of 360,000 active | AID 588497; in the data active = inhibition above about 35%, passing the limit was not always enough; inconclusive = no clear call, values can overlap the other calls; note: plate controls were buffer without enzyme for full effect and enzyme alone for no effect
Autofluor counter: counter-screen for toxin protease inhibitors: compound fluorescence | 3.1% of 360,000 active | AID 624483 | fluorescence intensity (concentration not given with the values) | compound autofluorescence counterscreen, microsphere flow cytometry; hits give high values; in the data active = fluorescence intensity above about 16000; inconclusive = no clear call, values can overlap the other calls
BoNT A protease: BoNT A light chain protease inhibition. 0.17% of 360,000 active. multiplex microsphere protease substrate cleavage, flow cytometry. inhibition, % at 10 µM; note: plate controls were buffer without enzyme for full effect and enzyme alone for no effect
Anthrax LF inh2: inhibitors of Bacillus anthracis lethal factor protease. P15917. multiplex microsphere protease cleavage assay, LF. inhibition, % at 10 µM. 0.12% of 360,000 active; note: plate controls were buffer without enzyme for full effect and enzyme alone for no effect
DUSP3 inh: blocks human VHR1 dual specificity phosphatase; recombinant VHR phosphatase, pNPP absorbance; 0.52% of 290,000 active; inhibition, % at 13.3 µM; AID 1654; in the data active = inhibition above about 50%
Target sequence (P51452 whole entry, looked up): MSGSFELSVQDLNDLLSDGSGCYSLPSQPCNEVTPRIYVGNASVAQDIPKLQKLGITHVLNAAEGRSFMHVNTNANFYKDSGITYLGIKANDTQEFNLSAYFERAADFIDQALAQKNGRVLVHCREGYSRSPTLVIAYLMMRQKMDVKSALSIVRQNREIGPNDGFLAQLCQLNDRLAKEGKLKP
MazF activator: MazEF (E. coli) toxin RNase activation; AID 504720; activation, % at 20 µM; FAM/BHQ RNA-DNA oligo cleavage fluorescence, 5 h; 0.32% of 350,000 active; in the data active = activation above about 50%
Target sequence (P0AE70 whole entry, looked up): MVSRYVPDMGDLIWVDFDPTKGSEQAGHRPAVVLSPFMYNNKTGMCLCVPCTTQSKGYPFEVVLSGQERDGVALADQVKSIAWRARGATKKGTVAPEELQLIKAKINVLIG
Starred values were filed as active, the others as inactive; ? = inconclusive; / = no result shown. Shown are actives, neighbours in structure and some others; about 4.1% of the full set was active somewhere. Cut-off read from the data, not from the text of the source, unless noted: active = inhibition above about 30%; inconclusive = no clear call, values can overlap the other calls; inactive = below that.

SMILES	BoNT F protease	Autofluor counter	BoNT A protease	Anthrax LF inh2	DUSP3 inh	MazF activator
COc1cccc(-c2ccc3nccn3c2)c1	-1	3988	2	5	/	/
COc1ccc(CC(=O)OCC(=O)NC(=O)NC23CC4CC(CC(C4)C2)C3)cc1	-1	24237*	-1	-1	12	-3
CCCCc1ccc(-c2csc(/C(C#N)=C\c3ccc(C)o3)n2)cc1	1	22503*	6	4	17	16
CCOc1ccc(CC(=O)Nc2sc(Cc3ccccc3)cc2C(N)=O)cc1OCC	-8	17390*	-5	-2	23	-6
CCc1ccc(C(=O)CCC(=O)Nc2cccc(S(=O)(=O)N3CCCCC3)c2)cc1	?	4333	5	3	/	-34
COc1ccccc1N(CN1CCCC1=O)C(=O)c1c(F)cccc1Cl	-2	?	?	-7	-20	-13
Cn1c(SCc2nc(-c3ccccc3)no2)nnc1-c1cccs1	5	20460*	?	-7	9	-2
O=S(=O)(Nc1ccc(S(=O)(=O)Nc2nccs2)cc1)c1ccc2c(c1)OCCO2	-5	16416*	-1	-2	6	11
CC1CCCC(NC(=O)c2ccc3snnc3c2)C1C (stereo not drawn)	0	6054	-1	1	7	10
O=C(NCCCN1CCCC1=O)c1ccc2c(c1)OCO2	1	20949*	?	1	1	-12
Cc1nc2n[nH]c(N)c2c2c1COC(C)(C)C2	-4	2220	0	-1	13	4
FC(F)(F)c1ccc(/C=N/N2CCN(Cc3cccc4ccccc34)CC2)cc1	-9	17471*	-4	-9	9	1
CCN(CC)C(=O)CN(C#N)c1nc(OC)nc(N(C)C)n1	-5	9104	1	0	2	5
OCCN1CCN(C(=S)NCCc2ccccc2)CC1	/	/	/	/	-1	6
Oc1ccc(C=NCC2COc3ccccc3O2)cc1 (stereo not drawn)	-1	20126*	2	0	4	-1
COc1cc(OC)c(OC)cc1/C=C1/C(=O)NC(=O)N(Cc2ccccc2)C1=O	-1	3402	-1	7	20	-15
Cc1cc(OCC(=O)NC2CC2)c2c(C)c(C)c(=O)oc2c1	0	5096	0	-3	-9	0
COc1ccc(-c2cnn3c4c(c(C)nc23)CCN4C2CCCC2)cc1OC	-4	17372*	-2	-2	11	-5
CN(c1ccccc1C(=O)O)S(C)(=O)=O	4	18576*	4	-3	4	3
Cc1cc(C)cc(OCC(=O)OCc2nnc(-c3ccccc3)o2)c1	-7	3345	0	1	12	4
O=C(c1ccccc1)c1nc2ccccc2n(CCCn2c(=O)c(C(=O)c3ccccc3)nc3ccccc32)c1=O	0	16402*	1	6	34	-1
CCOc1ccc(NC(=O)NC2CCCCCCC2)cc1	-7	6558	-3	-1	19	-4
Cc1ccc(C(=O)COC(=O)CNC(=O)c2ccco2)cc1	-2	20040*	-1	1	21	5
NC(=O)C1CCN(CCC(=O)Nc2ccc(Br)cc2)CC1	-1	23853*	0	-3	3	-11
CCn1c(SCC(=O)N/N=C/C=C\c2ccco2)nc2ccccc21	-2	2474	0	-1	-10	8
SMILES	BoNT F protease	Autofluor counter	BoNT A protease	Anthrax LF inh2	DUSP3 inh	MazF activator
CN(CC(=O)Nc1ccccc1C(=O)N1CCCC1)S(=O)(=O)c1ccc(Cl)cc1	-1	24313*	-1	1	0	-3
COc1cc(C=C(C#N)c2ccc([N+](=O)[O-])cc2)ccc1O	1	3266	1	-2	/	-2
CC1(C(=O)NS(=O)(=O)C2CC2)CCN(C(=O)c2ccc(F)c(Cl)c2)C1 (stereo not drawn)	3	3866	0	-3	/	/
CCn1c(COc2ccc(=O)n(-c3ccccc3)n2)nnc1SCc1ccccc1	-5	21225*	-2	-1	-4	-1
CCOc1ccc(NC(=O)C2CCCN(S(C)(=O)=O)C2)cc1 (stereo not drawn)	?	3758	-3	13	6	-18
CC(=O)N(O)c1ccc(C=Cc2ccccc2)cc1	-11	4353	0	-6	/	/
CN(c1ccccc1C(=O)Nc1cccc(Cl)c1Cl)S(C)(=O)=O	0	22508*	0	-2	16	5
CCOC(=O)c1[nH]c(C)c(C(=O)OCC(=O)NC(=O)NC(C)(C)C)c1C	4	20160*	1	-2	7	2
Cc1nn(CC(C)C)c(=S)[nH]c1=O	-6	23998*	?	-1	-8	1
CCCc1c(-c2ccc(O)cc2)nn(-c2ccc(O)cc2)c1-c1ccc(O)cc1	-1	6429	0	-10	-1	51*
CC(C(=O)N1CCN(c2ccc(Cl)cc2)CC1)c1ncc(C(F)(F)F)cc1Cl (stereo not drawn)	-1	16547*	-1	-3	25	0
CC1=C(C(=O)OC(C)C)C(c2cccs2)N2C(=O)CCSC2=N1 (stereo not drawn)	-8	25343*	-5	-2	-8	3
CCN(CC)CCOc1ncnc2c1oc1ccccc12	5	19366*	?	0	32	6
Cc1ccc(C(=O)Oc2coc(CSc3nnc(NC(=O)C4CC4)s3)cc2=O)cc1C	-7	1984	34*	0	28	4
CN(CCOc1ccc(Cl)cc1)c1ccc(S(=O)(=O)N2CCCCC2)cn1	-6	24914*	?	-4	15	0
COc1ccc(/C=C/C(=O)NC(C)C)cc1Br	1	22011*	1	-1	13	-1
C=CCN(c1ccc(F)cc1)S(=O)(=O)c1cc(C(=O)NC2CC2)ccc1Cl	6	2791	0	-1	/	0
Oc1ccc(-n2cccc2/C=N/n2cnnc2)cc1	-7	3399	-2	-10	15	-15
C(=C\c1ccccc1)/C=N/n1cnnc1	-3	24268*	-1	-1	26	-2
CC1(C(=O)NC2CCCC2)CCC(=O)N1Cc1cccs1 (stereo not drawn)	-4	22707*	?	-4	2	1
NNC(=O)c1[nH]c(-c2ccccc2)cc1-c1ccccc1	?	3799	-2	7	22	18
CN(CC(=O)NCc1ccccc1)S(=O)(=O)c1ccc2c(c1)CCC(=O)N2	4	3905	0	-2	1	4
Cc1oc(-c2ccc(Cl)cc2)nc1CN1CCCC(C(=O)NCc2cccnc2)C1 (stereo not drawn)	-1	10409	-2	0	14	-5
COc1ccc(NC(=O)c2cccc(N3C(=O)NC4CC3(C)Oc3ccccc34)c2)cc1 (stereo not drawn)	-10	7988	1	-2	16	4
COc1ccccc1N1CCN(C(=O)c2cccc(S(=O)(=O)NCc3cccnc3)c2)CC1	3	3798	1	6	/	11

Assay outcomes from PubChem.
